The source of these data is PubChem BioAssay (EPA / NIEHS).

In assay [1] the target is Bile acid receptor (Homo sapiens) (UniProt Q96RI1). Nature of the assay: OT_FXR_FXRSRC1_0480: Odyssey Thera (OT) 8-hour HEK293T Protein-Complementation Assay for Farnesoid X receptor/SRC-1 Co-activator (AID 2283383; active = hit-call score of the fitted dose curve at least 0.9, where 1 is the maximum). The method, boiled down: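 PCA, HEK293T, 8 h compound exposure; FXR–SRC-1 binding reconstitutes split reporter; fluorescence intensity; positive-direction fit vs DMSO.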
Sequence of Bile acid receptor (Homo sapiens) (Q96RI1 whole entry, looked up, the tested form may be a part): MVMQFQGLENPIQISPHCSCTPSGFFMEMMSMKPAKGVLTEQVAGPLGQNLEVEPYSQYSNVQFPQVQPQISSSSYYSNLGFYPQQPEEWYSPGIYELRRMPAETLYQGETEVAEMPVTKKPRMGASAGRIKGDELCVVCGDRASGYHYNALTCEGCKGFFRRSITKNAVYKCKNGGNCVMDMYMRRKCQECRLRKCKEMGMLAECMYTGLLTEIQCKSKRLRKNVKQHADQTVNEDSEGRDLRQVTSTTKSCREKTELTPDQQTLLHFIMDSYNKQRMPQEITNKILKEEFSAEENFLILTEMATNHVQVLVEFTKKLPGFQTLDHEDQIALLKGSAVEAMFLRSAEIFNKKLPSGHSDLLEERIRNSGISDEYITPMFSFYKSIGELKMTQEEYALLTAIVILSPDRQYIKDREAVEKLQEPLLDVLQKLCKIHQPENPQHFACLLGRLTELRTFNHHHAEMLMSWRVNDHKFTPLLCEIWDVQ

Assay [2] addresses Peroxisome proliferator-activated receptor gamma (Homo sapiens) (UniProt P37231). Nature of the assay: OT_PPARg_PPARgSRC1_0480: Odyssey Thera (OT) 8-hour Protein-Complementation Assay for Peroxisome Proliferator-activated Receptor Gamma / SRC-1 Co-activator (AID 2283387; active = hit-call score of the fitted dose curve at least 0.9, where 1 is the maximum). The method, boiled down:
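Read-out: 488 nm N/C fluorescence ratio from complemented Venus YFP fragments, ≥350 cells per image, gain-of-signal fitted against DMSO baseline. Fusions of PPARg/SRC-1 with IFP1/IFP2 expressed transiently in HEK293T; compounds applied 8 h.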

Assay [3] has the same target. Description: OT_PPARg_PPARgSRC1_1440: Odyssey Thera (OT) 24-hour Protein-Complementation Assay for Peroxisome Proliferator-activated Receptor Gamma/ SRC-1 Co-activator (AID 2283388; active = hit-call score of the fitted dose curve at least 0.9, where 1 is the maximum). The method, boiled down:
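HEK293T transiently transfected with PPARg/SRC-1 split-Venus YFP fusions 48 h before dosing, then treated 24 h at 37C. Fixed cells imaged; nuclear/cytoplasmic 488 nm fluorescence ratio, gain of signal versus DMSO.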

Read-out in assay [4]: Tumor necrosis factor receptor superfamily member 6 (Homo sapiens) (UniProt P25445)
Nature of the assay: LTEA_HepaRG_FAS: Life Technologies and Expression Analysis (LTEA) Assay for Fas cell surface death receptor (FAS) using HepaRG (AID 2283447). The following applies: mRNA level, 48 h; actives raise or lower the signal. The method, boiled down:
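Differentiated HepaRG cells in serum-free induction medium were exposed 48 h to 8 half-log concentrations up to 100 uM in 0.5% DMSO, in duplicate. FAS mRNA was measured by qRT-PCR normalised to ACTB, GAPDH and POLR2A; bidirectional fit versus DMSO.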

Read-out in assay [5]: Fatty acid synthase (Homo sapiens) (UniProt P49327)
Description: LTEA_HepaRG_FASN: Life Technologies and Expression Analysis (LTEA) Assay for Fatty Acid Synthase (FASN) using HepaRG (AID 2283448).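 As to AC50: differentiated human HepaRG liver cells in serum-free induction medium.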 The following applies: mRNA level, 48 h; actives raise or lower the signal. The method, boiled down:
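Cells were plated, cultured 48 h, switched to serum-free induction medium, then dosed in duplicate (max 100 uM, half-log dilutions, 0.5% DMSO) for 48 h. RNA was then isolated and FASN quantified by qRT-PCR.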

Read-out in assay [6]: Cyclin D2 (CCND2), CCND2 (gene 894)
Description: LTEA_HepaRG_CCND2: Life Technologies and Expression Analysis (LTEA) Assay for Cyclin D2 (CCND2) using HepaRG (AID 2283449).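 Also: CCND2 transcript measured by TaqMan qRT-PCR and normalised to three housekeeping genes.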 The following applies: mRNA level, 48 h; actives raise or lower the signal. The method, boiled down: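 HepaRG, 48 h dosing, 8-pt half-log curve from 100 uM, 0.5% DMSO; duplicate wells. Readout: CCND2 transcript by microfluidic qRT-PCR, housekeeping-normalised; bidirectional fit vs DMSO baseline.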

Read-out in assay [7]: Cyclin Dependent Kinase Inhibitor 1A (CDKN1A), CDKN1A (gene 1026)
Description: LTEA_HepaRG_CDKN1A: Life Technologies and Expression Analysis (LTEA) Assay for Cyclin Dependent Kinase Inhibitor 1A (CDKN1A) using HepaRG (AID 2283450). The following applies: mRNA level, 48 h; actives raise or lower the signal. The method, boiled down: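 Differentiated HepaRG cells in serum-free induction medium, exposed 48 h in duplicate to eight half-log concentrations up to 100 uM in 0.5% DMSO. mRNA measured by TaqMan qRT-PCR, normalized to ACTB, GAPDH, POLR2A; bidirectional fit versus DMSO.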

The target of assay [8] is Retinoic acid receptor RXR-alpha (Homo sapiens) (UniProt P19793). Description: OT_NURR1_NURR1RXRa_0480: Odyssey Thera (OT) 8-hour HEK293T Protein Complementation Assay for Nurr1/retinoid X receptor (RXR) (AID 2283385; active = hit-call score of the fitted dose curve at least 0.9, where 1 is the maximum). The method, boiled down: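 Interaction of bait and prey reconstitutes a functional reporter, whose fluorescence was measured in HEK293T cells dosed with compound for 8 hours. Signal gain relative to DMSO defined the single endpoint.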
Sequence of Retinoic acid receptor RXR-alpha (Homo sapiens) (P19793 whole entry, looked up): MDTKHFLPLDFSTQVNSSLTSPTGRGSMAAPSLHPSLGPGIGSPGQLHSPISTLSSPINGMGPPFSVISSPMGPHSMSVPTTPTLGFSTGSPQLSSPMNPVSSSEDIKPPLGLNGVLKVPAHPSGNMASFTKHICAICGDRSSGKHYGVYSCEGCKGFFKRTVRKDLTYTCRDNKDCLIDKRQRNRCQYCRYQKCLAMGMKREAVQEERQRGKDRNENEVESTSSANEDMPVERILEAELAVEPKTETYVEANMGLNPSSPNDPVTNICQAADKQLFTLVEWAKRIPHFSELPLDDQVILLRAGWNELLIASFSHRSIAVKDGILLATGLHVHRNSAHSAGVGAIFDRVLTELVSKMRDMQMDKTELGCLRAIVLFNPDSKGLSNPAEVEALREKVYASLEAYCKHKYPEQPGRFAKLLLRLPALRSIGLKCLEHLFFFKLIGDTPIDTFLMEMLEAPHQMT

Assay [9] has the same target. Description: OT_NURR1_NURR1RXRa_1440: Odyssey Thera (OT) 24-hour HEK293T Protein Complementation Assay for Nurr1/retinoid X receptor (RXR) (AID 2283386; active = hit-call score of the fitted dose curve at least 0.9, where 1 is the maximum). The method, boiled down: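 Steps: fragment-tagged Nurr1 and RXRα expressed in HEK293T; compounds added; after 24 h, complemented reporter quantified by fluorescence intensity; signal increase over DMSO fitted as the single endpoint.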

Assay [10] in a line: CEETOX_H295R_CORTIC: CeeTox H295R High-throughput Steroidogenesis Assay for Corticosterone (CORTIC) (AID 2283437).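 Also: corticosterone secreted into medium quantified by mass spectrometry.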 The following applies: actives raise or lower the signal. The method, boiled down:
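48 h forskolin (10 uM) prestim, then 48 h chemical exposure, final DMSO 0.1%. Readout: corticosterone in medium by LC-MS/MS after MTBE extraction. Gain/loss fit vs DMSO; MTT viability in same wells.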

Assay [11] can be described thus: CEETOX_H295R_CORTISOL: CeeTox H295R High-throughput Steroidogenesis Assay for Cortisol (AID 2283438). As to conditions: actives raise or lower the signal. The method, boiled down: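 Cortisol synthesis by H295R cells is measured 48 h after chemical dosing, following a 48 h stimulation with 10 uM forskolin. Hormone is extracted and quantified by HPLC-MS/MS, and activity is fitted bidirectionally against the DMSO control.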

Assay [12] is described as follows: CEETOX_H295R_DOC: CeeTox H295R High-throughput Steroidogenesis Assay for DOC (AID 2283439). As to conditions: actives raise or lower the signal. The method, boiled down:
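Steps: seed H295R, adhere overnight; 10 uM forskolin 48 h; replace with chemical medium (0.1% DMSO) 48 h; collect medium, MTBE extraction, HPLC-MS/MS for DOC. Viability then checked by MTT; cytotoxic chemicals diluted until viability ≥70%.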

A short description of assay [13]: CEETOX_H295R_ESTRADIOL: CeeTox H295R High-throughput Steroidogenesis Assay for Estradiol (AID 2283440).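 Also: estradiol secreted into medium quantified by LC-MS/MS after dansyl derivatisation.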 As to conditions: actives raise or lower the signal. The method, boiled down: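 H295R cells pre-stimulated 48 h with 10 uM forskolin, then exposed 48 h to chemical in 0.1% DMSO. Medium estradiol quantified by MTBE extraction, dansyl derivatisation and HPLC-MS/MS; bidirectional fit versus DMSO; MTT viability required >/=70%.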

Assay [14] in a line: CEETOX_H295R_ESTRONE: CeeTox H295R High-throughput Steroidogenesis Assay for Estrone (AID 2283441). As to conditions: actives raise or lower the signal. The method, boiled down: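 Estrone secreted into medium quantified by LC-MS/MS after dansyl chloride derivatization, following 48 h chemical exposure (0.1% DMSO final) of forskolin-prestimulated (10 uM, 48 h) H295R cells; gain or loss fitted against DMSO; MTT viability in same wells.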

Assay [15] deals with Bile acid receptor (Homo sapiens) (UniProt Q96RI1). Description: OT_FXR_FXRSRC1_1440: Odyssey Thera (OT) 24-hour HEK293T Protein-Complementation Assay for Farnesoid X receptor/SRC-1 Co-activator (AID 2283384; active = hit-call score of the fitted dose curve at least 0.9, where 1 is the maximum). The method, boiled down: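 Measures ligand-driven FXR–SRC-1 co-activator recruitment in HEK293T via fragment complementation, fluorescence intensity at 24 h. DMSO served as negative control and baseline for gain-of-signal fitting.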

Assay [16] in a line: CEETOX_H295R_11DCORT: CeeTox H295R High-throughput Steroidogenesis Assay for 11-Deoxycortisol (11DCORT) (AID 2283432). As to conditions: actives raise or lower the signal. The method, boiled down: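 H295R cells; 10 uM forskolin prestim 48 h; compound in 0.1% DMSO 48 h; media extracted with MTBE; 11-deoxycortisol by LC-MS/MS, 7-point standard curve; gain/loss vs DMSO baseline; viability by MTT in same wells.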

Assay [17] can be described thus: CEETOX_H295R_OHPREG: CeeTox H295R High-throughput Steroidogenesis Assay for OH-Pregnenolone (OHPREG) (AID 2283434). As to conditions: actives raise or lower the signal. The method, boiled down: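 H295R, 10 uM forskolin pre-stim 48 h; test chemical 48 h, 0.1% DMSO final. MTBE extraction, reverse-phase C18 HPLC-ESI+ MS/MS of medium. Gain/loss vs DMSO; viability by MTT in same wells.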

A short description of assay [18]: CEETOX_H295R_OHPROG: CeeTox H295R High-throughput Steroidogenesis Assay for OH-Progesterone (OHPROG) (AID 2283435). The following applies: actives raise or lower the signal. The method, boiled down: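 Steps: seed H295R cells and adhere overnight; stimulate with 10 uM forskolin for 48 h; replace with chemical-containing medium (0.1% DMSO) for 48 h; extract medium with MTBE; quantify 17alpha-hydroxyprogesterone by reverse-phase C18 HPLC-MS/MS against a 7-point curve.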

A short description of assay [19]: CEETOX_H295R_ANDR: CeeTox H295R High-throughput Steroidogenesis Assay for Androstenedione (ANDR) (AID 2283436).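 Also: human H295R adrenal cells exposed for 48 h with androstenedione measured in medium.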 As to conditions: actives raise or lower the signal. The method, boiled down:
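48 h chemical exposure, H295R cells, DMEM/F12 + ITS+ and Nu-Serum. Medium androstenedione: MTBE extraction, C18 reverse-phase HPLC, ESI+ MS/MS. Fit bidirectional vs DMSO; MTT viability in same wells.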

Assay [20] is described as follows: CEETOX_H295R_PROG: CeeTox H295R High-throughput Steroidogenesis Assay for Progesterone (PROG) (AID 2283442). As to conditions: actives raise or lower the signal. The method, boiled down: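 H295R adrenal cells prestimulated 48 h with 10 uM forskolin, then exposed 48 h to test chemical in 0.1% DMSO. Progesterone in medium quantified by HPLC-MS/MS after MTBE extraction; viability checked by MTT in same wells.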

The structures appear in SMILES notation. Inconclusive results are not listed. Calls of active or inactive are those of the source. The calls were made as follows, unless noted: active = hit-call score of the fitted dose curve at least 0.9, where 1 is the maximum; inactive = score below 0.9.

Sequence of Fatty acid synthase (Homo sapiens) (P49327 whole entry, looked up): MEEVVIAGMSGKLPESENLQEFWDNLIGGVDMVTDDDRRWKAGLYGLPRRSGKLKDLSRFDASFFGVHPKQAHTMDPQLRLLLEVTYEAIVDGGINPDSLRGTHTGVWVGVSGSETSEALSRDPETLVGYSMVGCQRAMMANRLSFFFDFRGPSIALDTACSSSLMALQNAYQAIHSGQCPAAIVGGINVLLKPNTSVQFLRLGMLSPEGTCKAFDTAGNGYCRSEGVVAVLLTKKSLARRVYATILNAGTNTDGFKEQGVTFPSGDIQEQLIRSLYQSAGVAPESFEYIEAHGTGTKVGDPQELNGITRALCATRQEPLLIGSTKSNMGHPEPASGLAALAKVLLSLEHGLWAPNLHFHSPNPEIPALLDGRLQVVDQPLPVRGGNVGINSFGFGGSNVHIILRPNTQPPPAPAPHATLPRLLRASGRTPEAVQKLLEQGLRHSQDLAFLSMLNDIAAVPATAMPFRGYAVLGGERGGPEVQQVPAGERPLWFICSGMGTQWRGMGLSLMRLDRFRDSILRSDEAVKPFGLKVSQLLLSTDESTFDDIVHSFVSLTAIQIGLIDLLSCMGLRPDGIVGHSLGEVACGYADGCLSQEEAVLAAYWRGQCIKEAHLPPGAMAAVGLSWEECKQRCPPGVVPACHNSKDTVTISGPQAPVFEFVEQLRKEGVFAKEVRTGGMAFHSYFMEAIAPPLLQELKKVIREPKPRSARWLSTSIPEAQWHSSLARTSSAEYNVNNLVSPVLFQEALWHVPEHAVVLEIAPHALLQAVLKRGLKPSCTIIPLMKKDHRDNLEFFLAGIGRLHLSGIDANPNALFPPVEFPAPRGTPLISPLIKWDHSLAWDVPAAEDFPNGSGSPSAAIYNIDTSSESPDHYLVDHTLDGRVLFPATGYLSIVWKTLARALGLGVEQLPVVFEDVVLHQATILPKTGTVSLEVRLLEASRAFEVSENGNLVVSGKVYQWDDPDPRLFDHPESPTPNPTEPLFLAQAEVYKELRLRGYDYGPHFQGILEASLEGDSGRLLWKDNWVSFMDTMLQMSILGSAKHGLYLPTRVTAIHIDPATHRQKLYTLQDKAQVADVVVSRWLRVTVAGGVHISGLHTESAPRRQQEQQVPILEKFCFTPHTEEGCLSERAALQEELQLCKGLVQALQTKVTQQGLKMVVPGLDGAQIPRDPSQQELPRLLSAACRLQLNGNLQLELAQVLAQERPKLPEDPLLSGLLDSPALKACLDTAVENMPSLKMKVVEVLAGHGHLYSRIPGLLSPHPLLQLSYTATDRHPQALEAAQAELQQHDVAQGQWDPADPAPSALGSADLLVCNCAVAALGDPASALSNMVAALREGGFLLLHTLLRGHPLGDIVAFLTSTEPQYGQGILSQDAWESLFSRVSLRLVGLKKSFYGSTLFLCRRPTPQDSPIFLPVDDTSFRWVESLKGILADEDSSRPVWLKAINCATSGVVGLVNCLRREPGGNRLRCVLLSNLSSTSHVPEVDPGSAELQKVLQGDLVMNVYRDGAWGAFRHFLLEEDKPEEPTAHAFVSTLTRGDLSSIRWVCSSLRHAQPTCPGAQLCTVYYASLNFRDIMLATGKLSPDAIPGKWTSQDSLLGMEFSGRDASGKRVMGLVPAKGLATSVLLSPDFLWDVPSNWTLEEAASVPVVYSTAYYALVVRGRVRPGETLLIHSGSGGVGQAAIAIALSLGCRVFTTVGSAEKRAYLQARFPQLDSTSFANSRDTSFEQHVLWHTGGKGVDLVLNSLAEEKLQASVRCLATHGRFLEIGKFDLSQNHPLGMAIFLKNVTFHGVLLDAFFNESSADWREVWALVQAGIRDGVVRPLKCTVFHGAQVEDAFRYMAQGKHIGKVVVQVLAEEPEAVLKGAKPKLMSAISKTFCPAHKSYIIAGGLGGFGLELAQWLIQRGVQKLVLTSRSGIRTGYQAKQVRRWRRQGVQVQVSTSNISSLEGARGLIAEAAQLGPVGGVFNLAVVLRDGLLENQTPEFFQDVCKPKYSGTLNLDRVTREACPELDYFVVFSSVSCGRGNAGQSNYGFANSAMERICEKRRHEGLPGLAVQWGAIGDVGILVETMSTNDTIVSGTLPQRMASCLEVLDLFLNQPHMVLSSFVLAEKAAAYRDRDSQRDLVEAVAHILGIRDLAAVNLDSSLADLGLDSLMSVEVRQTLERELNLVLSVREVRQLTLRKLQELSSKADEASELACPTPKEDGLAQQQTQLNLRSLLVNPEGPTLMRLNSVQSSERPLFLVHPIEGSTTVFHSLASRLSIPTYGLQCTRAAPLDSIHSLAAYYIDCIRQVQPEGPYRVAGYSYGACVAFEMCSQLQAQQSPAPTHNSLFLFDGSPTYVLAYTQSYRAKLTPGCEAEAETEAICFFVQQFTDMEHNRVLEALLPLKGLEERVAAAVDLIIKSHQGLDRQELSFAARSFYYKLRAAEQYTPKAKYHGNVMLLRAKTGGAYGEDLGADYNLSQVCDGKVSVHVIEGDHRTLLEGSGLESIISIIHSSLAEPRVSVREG
Sequence of Peroxisome proliferator-activated receptor gamma (Homo sapiens) (P37231 whole entry, looked up, the tested form may be a part): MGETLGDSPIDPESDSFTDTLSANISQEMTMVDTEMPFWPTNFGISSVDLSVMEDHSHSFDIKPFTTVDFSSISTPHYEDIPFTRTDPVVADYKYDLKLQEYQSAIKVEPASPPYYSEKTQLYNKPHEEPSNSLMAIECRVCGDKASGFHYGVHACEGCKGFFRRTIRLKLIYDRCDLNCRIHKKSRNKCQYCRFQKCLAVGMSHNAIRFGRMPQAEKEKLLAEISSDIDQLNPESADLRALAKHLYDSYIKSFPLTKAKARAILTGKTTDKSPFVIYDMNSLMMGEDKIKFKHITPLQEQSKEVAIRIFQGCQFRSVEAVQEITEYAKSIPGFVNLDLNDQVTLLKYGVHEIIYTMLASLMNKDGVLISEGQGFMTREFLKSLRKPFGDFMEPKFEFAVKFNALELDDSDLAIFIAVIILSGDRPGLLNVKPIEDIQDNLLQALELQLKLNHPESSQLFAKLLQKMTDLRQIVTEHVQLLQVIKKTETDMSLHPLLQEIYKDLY

On to `CN(C)C(=S)SSC(=S)N(C)C`, for which the compound was classed as inactive in [1], in assay [2], in assay [3], in [4], in [5] and in [6]. The result in assay [7] was inactive.
Take `COP(=S)(OC)Oc1nc(Cl)c(Cl)cc1Cl`: the compound was called inactive in assay [1], in [8], in [9], in assay [2], in [3] and in assay [10]. Further, the outcome in assay [11], in [12], in assay [13], in assay [14], in assay [4] and in assay [5] was inactive. Moreover, the call in assay [6] and in assay [7] was inactive.
With `CCCCNC(=O)n1c(NC(=O)OC)nc2ccccc21`, the outcome in assay [1], in [15], in [2], in [3], in [16] and in [17] was inactive. In addition, the result in assay [18], in [19], in assay [10], in assay [11], in assay [12] and in assay [13] was inactive. Moreover, the call in assay [14], in assay [20], in assay [4], in assay [5], in [6] and in assay [7] was inactive.
With `O=C(O)COc1nc(Cl)c(Cl)cc1Cl`, the compound was classed as inactive in [1], in assay [8], in assay [9], in assay [2], in assay [3] and in assay [4]. The result in assay [5], in assay [6] and in [7] was inactive.
The AC50 is the concentration at which the activity in the assay is half-maximal. As to `OC(c1ccc(Cl)cc1)(c1cncnc1)c1ccccc1Cl` (centres undefined), the compound was called inactive in assay [9], in assay [2], in assay [3] and in assay [6]. Moreover, the AC50 in assay [4] was 81 µM (active); in [5], 87.3 µM (active); in [7] it was 70.5 µM (active).
On to `CCCCNC(=O)OCC#CI`, for which the figures for the AC50 in assay [8], in assay [9] and in assay [4] were 11.4 µM (active), 11.7 µM (active) and 0.00316 µM (active), respectively. Besides, the call in assay [2], in assay [3], in assay [5], in assay [6] and in [7] was inactive.
For the compound `Cc1cc(Cl)ccc1OCC(=O)O`, the outcome in assay [8], in assay [9], in [2], in [3], in [16] and in assay [17] was inactive. Moreover, the outcome in [18], in [19], in assay [10], in assay [11], in assay [12] and in assay [20] was inactive. In addition, the compound was called inactive in assay [4], in assay [5], in assay [6] and in [7].
